Shown is part of a subset that was picked to be rich in hits.
Pf Dd2 growth: blocks in vitro growth of P. falciparum Dd2; P. falciparum Dd2 growth, SYBR Green, 72 h; Potency, µM (top dose mostly 28.9 µM), actives largely listed as inhibitors; AID 1347417; 4.3% of 120,000 active; active = well fitted inhibition curve with a large enough effect; also: nearly all actives have a fitted effect of over 65% in size
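Infected erythrocytes (Dd2, 0.3% parasitemia, 2.5% hematocrit final) are added to compound in RPMI-1640/Albumax II medium, grown 72 h at 37C in low oxygen, then lysed with saponin/Triton-X containing SYBR Green and read by fluorescence.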
A number is an active result; n = inactive; [ ] = another dose, or the depositor's remark.

SMILES | Pf Dd2 growth
CCO[C@H]1CN(Cc2cnc(-c3ccccc3C)s2)C[C@@H]1O | n
CCCc1ccc(S(=O)(=O)N2CCC(n3cnnc3C)CC2)cc1 | n
CCCC(=O)N1Cc2ccccc2CC2(CCCCN2CC2CCOCC2)C1 (stereo not drawn) | 8.91µM
COc1ccc(-c2nn(-c3ccccc3C)cc2CN(C)Cc2cn(C)nc2C)cc1F | n
O=C(NCCC(c1ccccc1)c1ccccc1)c1cn(C2CCCCC2)nn1 | n
CCc1noc(-c2cn(C3CCN(C(=O)COc4ccc(F)cc4)C3)nn2)n1 (stereo not drawn) | n
CCCn1cc2c3c(cccc31)CN(C(=O)c1cccc(C#N)c1)CC2 | n
CCCCNC(=O)C1CCCN(C2CCN(Cc3ccncc3)CC2)C1 (stereo not drawn) | n
CCOC(=O)C1(Cc2ccccc2C(F)(F)F)CCN(C(=O)c2ccc[n+]([O-])c2)CC1 | n
CN(C)c1ccc(CN2CCC3(CC2)NC(=O)c2ccccc2O3)cc1 | n
Cc1cccc(C(=O)N2[C@H]3CC[C@@H]2c2cnc(C)nc2C3)c1 | n
Cc1ccccc1OCC(=O)N1CCc2c(nc3cc(-c4ccccc4Cl)[nH]n3c2=O)C1 | n
COc1cccc(NC(=O)Cn2c(C)cc3nc4n(c(=O)c32)CCCCC4)c1 | n
O=C(COc1ccc(F)cc1)N1CCCC(n2cc(-c3nc(C4CC4)no3)nn2)C1 (stereo not drawn) | n
O=C(CCCc1ccccc1)Nc1cccc(-c2nnc3n2CCCC3)c1 | 4.47µM
COc1ccc(CNC(=O)C[C@@H]2CCNC[C@@H]2Cc2cc(CC3CCCCC3)on2)cc1 | 11.2µM
CN1CCCN(C(=O)CN2CCCc3nc(C4CC4)ncc3C2=O)CC1 | n
O=C(CN1C(=O)NC2(CCS(=O)(=O)CC2)C1=O)Nc1cccc(Cl)c1 | n
O=C(c1ccco1)N1CCN(C(=O)C2CCc3ncc(-c4ccc(F)cc4)n3C2)CC1 (stereo not drawn) | n
Cc1ccc(NC(=O)Cn2nnc(-c3nc(-c4ccncc4)no3)c2N)c(C)c1 | n
O=C1CN(C(=O)Nc2ccccc2Cl)C(c2ccccc2)c2c(sc3c2CCCC3)N1 (stereo not drawn) | 10µM
COCc1cn([C@H]2CO[C@H]3[C@@H]2OC[C@@H]3NC(=O)c2ccc(N(C)C)cc2)nn1 | n
CN(C)c1ccc(C(=O)N2CC[C@@H](CC(=O)O)[C@@H](CCN3CCN(c4ccccc4)CC3)C2)cc1 | n
Cc1cn2nc(C(=O)N3CCC(NC(=O)c4ccc(F)c(F)c4)CC3)cc2c(=O)[nH]1 | n
Cc1nn(-c2ccc(F)cc2)c(-n2cccc2)c1C(=O)NCCc1ccc(Cl)cc1 | n
SMILES | Pf Dd2 growth
CCc1ccccc1NC(=O)CSCc1cnn(-c2ccccc2)c1-n1cccc1 | n
Cc1ccc(NC(=O)Cn2nnc(-c3nc(-c4ccncc4)no3)c2N)cc1 | n
CCN1C(=O)CCN(CC2CCCCC2)CC12CCOCC2 | 3.55µM
CC(C)c1cc(C(=O)N2CCCC(c3ccccc3)(c3ccccc3)C2)n(C)n1 | 3.2µM
O=C(Nc1cccc(-c2nnc3n2CCCC3)c1)c1nccc2ccccc12 | 4.5µM
COc1cccc(C(=O)N(C)C2CCCc3ccccc32)c1 (stereo not drawn) | n
COc1ccc(CNC(=O)c2c(Nc3ccc(OC)cc3OC)sc(C(=O)c3ccc(Cl)cc3)c2N)cc1 | n
COCCCNC(=O)c1c(C)noc1-c1cc(OC)c(OC)c(OC)c1 | n
CCc1nc(-c2c3n(c(=O)n(Cc4ccccc4)c2=O)CCCC3)no1 | n
Cc1ccc([S+](=O)([O-])NC[C@@H]2CC[C@H]3C[C@@H]2C3(C)C)cc1 | n
O=C(NC1CCN(c2cc(-c3ccccc3)[nH]n2)CC1)C1CCCCC1 | n
CCn1cc(S(=O)(=O)c2ccccc2)c(=O)c2cc(C)ccc21 | n
CCC(=O)N1CCc2cc(Br)cc(S(=O)(=O)N3CCCC(C(=O)N(C)c4ccc(Br)cc4)C3)c21 (stereo not drawn) | 8.91µM
O=c1oc2ccccc2cc1-c1nnc(Nc2ccc(Cl)cc2Cl)s1 | n
CC(=O)N1CC2(CCCN(Cc3cccnc3)C2)Cc2ccccc21 (stereo not drawn) | n
O=C(NC1CCCCCCC1)C1CCCN(C2CCN(Cc3ccncc3)CC2)C1 (stereo not drawn) | 12.6µM
CC(=O)N1CC2(CCCN(C3COC3)C2)Cc2ccccc21 (stereo not drawn) | n
COc1ccc(CCn2c(=O)c(-c3noc(C)n3)c3n(c2=O)CCCCC3)cc1 | n
O=C1NCc2ccccc2CC12CCCCN2Cc1cccc(F)c1 (stereo not drawn) | n
C[C@H]1[C@@H]2[C@@H](O)C([C@H](C)C(=O)NCCN3CCOCC3)CC[C@@]2(C)CC[C@@H]1NC(=O)CC(C)(C)C (stereo partly drawn) | n
CCCS(=O)(=O)c1nc(S(=O)(=O)c2ccc(C)cc2)c(N(CC)CC)s1 | n
O=C(c1ccco1)N1CCC(n2cc(-c3nc(C4CC4)no3)nn2)C1 (stereo not drawn) | n
CN(C)C[C@H]1C[C@@H](CO)CN(C(=O)COc2ccc(F)c(Cl)c2)C1 | n
COc1ccc2c(c1)C1(CCN(S(=O)(=O)c3ccc(Cl)cc3)C1)C(=O)N2C (stereo not drawn) | n
O=C(NCc1noc(Cc2cccs2)n1)[C@H]1CCC[C@@H](O)C1 | n
SMILES | Pf Dd2 growth
COc1coc(C(=O)N2CCCC(c3ccccc3)(c3ccccc3)C2)cc1=O | n
CCc1ccc(-n2c(=O)c3c(C)c(C(=O)N(C)C)sc3n(CC(=O)Nc3cc(Cl)ccc3C)c2=O)cc1 | n
CC(O)c1cc2n(n1)CCN(C(=O)c1nc3ccccc3n(C)c1=O)C2 (stereo not drawn) | n
O=C([C@@H]1C[C@H](Oc2ccccc2)CN1C(=O)Cc1c[nH]c2ccccc12)N1CCOCC1 | n
COc1ccccc1-c1[nH]nc2ncc(-c3ccc(C)cc3)nc12 | n
CCC(CC)c1cc([C@H]2CN3CC[C@H]2C[C@@H]3CO)nc(-c2ccncc2)n1 | 7.08µM
CN1C(=O)c2cccn2CC1CNC(=O)c1cc(-c2ccc(F)cc2)n[nH]1 (stereo not drawn) | n
CC(C)(C)CC(=O)NCC(=O)N1CCN(c2ccccn2)CC1 | n
COc1ccccc1N1CCN([C@H]2[C@@H]3OC[C@@H](O3)[C@@H](NCc3ccc(F)cc3)[C@@H]2O)CC1 | 7.94µM
COc1cc2c(cc1OCc1ccccc1)N(C(=O)[C@@H]1CCCO1)CC21CCN(C)CC1 | n
COc1ccc(Cl)cc1C(=O)N1CCC2(CC1)NC(=O)N(c1ccccc1)N2 | n
COc1ccc(-c2ccc3ncc(Nc4ccc(C(N)=O)cc4)n3n2)cn1 | n
Cc1ccc(-n2nc(C)c3c(C)cc(=O)n(CC(=O)NC(C)C)c32)cc1 | n
O=C(Cc1ccncc1)N1CCC(N2C(=O)C3(CCCCC3)C2c2ccccc2)CC1 (stereo not drawn) | n
CCN1CCCCC12Cc1ccccc1CN(C(=O)C1CCN(C)CC1)C2 (stereo not drawn) | n
COCc1ccc2c(c1)c(OC(C)(C)C(=O)NCc1cnccn1)nn2CCC(C)C | n
COc1ccc2c(C)c(-c3nc(C4CCOC4)no3)oc2c1 (stereo not drawn) | n
Cc1ccc(-c2cc(O)c3c(c2)CNCCO3)cc1 | n
Cc1cc(Cn2cc3c4c(cccc42)[C@H](CC(C)C)N[C@H](C(=O)NCCN(C)C)C3)no1 | 7.94µM
COc1ccc(/C=C/C(=O)Nc2cccc(F)c2)cc1 | n
COc1ccc(CC(=O)N[C@@H]2CCNC[C@H]2O)c(OC)c1 | n
CC(=O)Nc1ccccc1-c1nc2ccccc2n(CC(=O)Nc2cccc(C(F)(F)F)c2)c1=O | n

Screens deposited in PubChem BioAssay by National Center for Advancing Translational Sciences (NCATS).
